Measured values taken from PubChem BioAssay AID1159580 (chemical genetic matrix, 2015).
About 2,000 (36%) of roughly 5,500 compounds were called active. Not shown: some 18% with an inconclusive outcome. Rule as the data show it: active = normalized growth mostly below about 0.91 (no sharp cut-off); inconclusive = no clear call, values can overlap the other calls; inactive = mostly above about 0.92. Some of the results follow.

Test: chemical genetic growth profiling, strain panel (AID 1159580);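 also: tested at 20 µM; growth read once vehicle control cultures reached saturation at 30 °C; 1 = growth at the plate median or of vehicle wells; lower values mean less growth of the strain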
Conditions: growth OD

Measured: normalized growth

CC1(C)O[C@@H]2CC3C4C[C@H](F)C5=CC(=O)C=CC5(C)C4C(O)CC3(C)[C@]2(C(=O)CO)O1 (some centres undefined)
inactive: S. cerevisiae deletion strains, locus YKL009W, strain mrt4, hits give low values 0.996 | S. cerevisiae deletion strains, locus YKL068W, hits give low values 0.992 | S. cerevisiae deletion strains, locus YKL085W, strain MDH1 (second series), hits give low values 1.01 | S. cerevisiae deletion strains, locus YKL085W, strain MDH1, hits give low values 1.01 | S. cerevisiae deletion strains, locus YKL160W, strain elf1, hits give low values 0.967 | S. cerevisiae deletion strains, locus YKL190W, strain CNB1, hits give low values 1.01 | S. cerevisiae deletion strains, locus YKR001C, strain vps1, hits give low values 1.01 | S. cerevisiae deletion strains, locus YKR026C, strain gcn3, hits give low values 0.988 | S. cerevisiae deletion strains, locus YKR091W, strain srl3, hits give low values 0.985 | S. cerevisiae deletion strains, locus YLL001W, strain dnm1, hits give low values 0.978 | S. cerevisiae deletion strains, locus YLL026W, hits give low values 1.02 | S. cerevisiae deletion strains, locus YLL041C, strain sdh2, hits give low values 0.981 | S. cerevisiae deletion strains, locus YLR027C, strain aat2, hits give low values 0.992 | S. cerevisiae deletion strains, locus YLR039C, strain RIC1, hits give low values 0.995 | S. cerevisiae deletion strains, locus YLR058C, strain SHM2, hits give low values 1.02 | S. cerevisiae deletion strains, locus YLR102C, strain apc9, hits give low values 0.981 | S. cerevisiae deletion strains, locus YLR113W, strain HOG1, hits give low values 1.04 | S. cerevisiae deletion strains, locus YLR221C, strain rsa3, hits give low values 1.02 | S. cerevisiae deletion strains, locus YLR258W, strain gsy2, hits give low values 0.984 | S. cerevisiae deletion strains, locus YLR262C, strain YPT6 (second series), hits give low values 0.969 | S. cerevisiae deletion strains, locus YLR262C, strain YPT6, hits give low values 1 | S. cerevisiae deletion strains, locus YLR268W, strain sec22, hits give low values 1.01 | S. cerevisiae deletion strains, locus YLR320W, strain mms22, hits give low values 0.981 | S. cerevisiae deletion strains, locus YLR330W, strain CHS5, hits give low values 1.02 | S. cerevisiae deletion strains, locus YLR342W, strain FKS1 (second series), hits give low values 1 | S. cerevisiae deletion strains, locus YLR342W, strain FKS1, hits give low values 0.978 | S. cerevisiae deletion strains, locus YLR357W, strain rsc2, hits give low values 0.933 | S. cerevisiae deletion strains, locus YLR370C, strain arc18, hits give low values 0.981 | S. cerevisiae deletion strains, locus YLR371W, strain rom2, hits give low values 0.988 | S. cerevisiae deletion strains, locus YLR384C, strain iki3, hits give low values 0.992 | S. cerevisiae deletion strains, locus YLR418C, strain cdc73, hits give low values 0.977 | S. cerevisiae deletion strains, locus YML016C, strain PPZ1, hits give low values 1.02 | S. cerevisiae deletion strains, locus YML032C, strain rad52, hits give low values 0.979 | S. cerevisiae deletion strains, locus YML120C, strain ndi1, hits give low values 1 | S. cerevisiae deletion strains, locus YML124C, strain tub3, hits give low values 0.992 | S. cerevisiae deletion strains, locus YMR058W, strain fet3, hits give low values 1.01 | S. cerevisiae deletion strains, locus YMR078C, strain ctf18, hits give low values 1 | S. cerevisiae deletion strains, locus YMR125W, strain sto1, hits give low values 0.979 | S. cerevisiae deletion strains, locus YMR129W, hits give low values 1.01 | S. cerevisiae deletion strains, locus YMR205C, strain PFK2, hits give low values 0.981 | S. cerevisiae deletion strains, locus YMR223W, strain ubp8, hits give low values 0.996 | S. cerevisiae deletion strains, locus YMR231W, strain pep5, hits give low values 0.978 | S. cerevisiae deletion strains, locus YMR263W, strain SAP30, hits give low values 1.02 | S. cerevisiae deletion strains, locus YMR307W, strain GAS1, hits give low values 1.07 | S. cerevisiae deletion strains, locus YNL067W, strain RPL9B, hits give low values 1.03 | S. cerevisiae deletion strains, locus YNL071W, strain lat1, hits give low values 0.987 | S. cerevisiae deletion strains, locus YNL153C, strain GIM3, hits give low values 1.03 | S. cerevisiae deletion strains, locus YNL183C, strain NPR1, hits give low values 0.953 | S. cerevisiae deletion strains, locus YNL209W, strain ssb2, hits give low values 0.974 | S. cerevisiae deletion strains, locus YNL233W, strain BNI4, hits give low values 1.02 | S. cerevisiae deletion strains, locus YNL248C, strain rpa49, hits give low values 0.927 | S. cerevisiae deletion strains, locus YNL250W, strain rad50, hits give low values 0.993 | S. cerevisiae deletion strains, locus YNL271C, strain bni1, hits give low values 0.97 | S. cerevisiae deletion strains, locus YNL298W, strain CLA4, hits give low values 0.988 | S. cerevisiae deletion strains, locus YNL307C, strain MCK1, hits give low values 0.98 | S. cerevisiae deletion strains, locus YNL322C, strain KRE1 (second series), hits give low values 0.963 | S. cerevisiae deletion strains, locus YNL322C, strain KRE1, hits give low values 1.01 | S. cerevisiae deletion strains, locus YNR049C, strain mso1, hits give low values 0.974 | S. cerevisiae deletion strains, locus YNR052C, strain pop2, hits give low values 0.993 | S. cerevisiae deletion strains, locus YOL006C, strain TOP1, hits give low values 1.01 | S. cerevisiae deletion strains, locus YOL012C, strain htz1 0.907 | S. cerevisiae deletion strains, locus YOL147C, strain pex11, hits give low values 0.992 | S. cerevisiae deletion strains, locus YOR001W, strain rrp6, hits give low values 1.01 | S. cerevisiae deletion strains, locus YOR061W, strain CKA2, hits give low values 1.02 | S. cerevisiae deletion strains, locus YOR069W, strain VPS5, hits give low values 1.01 | S. cerevisiae deletion strains, locus YOR070C, strain gyp1, hits give low values 0.984 | S. cerevisiae deletion strains, locus YOR080W, strain dia2, hits give low values 0.977 | S. cerevisiae deletion strains, locus YOR083W, strain WHI5, hits give low values 0.918 | S. cerevisiae deletion strains, locus YOR106W, strain vam3, hits give low values 0.976 | S. cerevisiae deletion strains, locus YOR136W, strain idh2, hits give low values 0.994 | S. cerevisiae deletion strains, locus YOR144C, strain elg1, hits give low values 0.984 | S. cerevisiae deletion strains, locus YOR184W, strain ser1, hits give low values 0.982 | S. cerevisiae deletion strains, locus YOR231W, strain MKK1, hits give low values 1.02 | S. cerevisiae deletion strains, locus YOR265W, strain rbl2, hits give low values 1.01 | S. cerevisiae deletion strains, locus YOR270C, strain vph1, hits give low values 0.955 | S. cerevisiae deletion strains, locus YOR290C, strain snf2, hits give low values 0.964 | S. cerevisiae deletion strains, locus YOR316C, strain cot1, hits give low values 0.983 | S. cerevisiae deletion strains, locus YPL051W, strain arl3, hits give low values 0.981 | S. cerevisiae deletion strains, locus YPL055C, strain LGE1, hits give low values 1.04 | S. cerevisiae deletion strains, locus YPL078C, strain atp4, hits give low values 0.977 | S. cerevisiae deletion strains, locus YPL106C, strain sse1, hits give low values 0.95 | S. cerevisiae deletion strains, locus YPL240C, strain hsp82, hits give low values 0.992 | S. cerevisiae deletion strains, locus YPL256C, strain CLN2, hits give low values 1.03 | S. cerevisiae deletion strains, locus YPR119W, strain clb2, hits give low values 0.987 | S. cerevisiae deletion strains, locus YPR141C, strain kar3, hits give low values 0.996 | S. cerevisiae deletion strains, locus YPR163C, strain tif3, hits give low values 0.988 | S. cerevisiae deletion strains, locus YPR167C, strain met16, hits give low values 0.987 | S. cerevisiae deletion strains, strain wtn01, hits give low values 0.984 | S. cerevisiae strains, strain wild type, hits give low values 1.02
